Source: PubChem (several laboratories)
Hits are enriched below; roughly 3.3% of the tested compounds scored in any of these assays.
MazF activator: activators of E. coli MazEF toxin-antitoxin RNase, primary screen, biochemical, fluorescence, uHTS | Endoribonuclease toxin MazF (Escherichia coli (strain K12)), P0AE70 | FAM/BHQ RNA-DNA oligo cleavage fluorescence, 5 h | activation, % at 20 µM | 0.32% of 350,000 active | AID 504720, 2011; in the data active = activation above about 50%
Target sequence (P0AE70 whole entry, looked up): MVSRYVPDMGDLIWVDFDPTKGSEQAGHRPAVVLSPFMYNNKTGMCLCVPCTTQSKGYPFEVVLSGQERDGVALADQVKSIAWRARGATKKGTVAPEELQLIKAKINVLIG
Anthrax LF prot: Bacillus anthracis LF protease inhibitors, primary screen, biochemical, multiplex microsphere, MLPCN library; inhibition, % at 10 µM; 0.12% of 360,000 active; multiplex microsphere protease cleavage assay; AID 588501, 2011; Lethal factor (Bacillus anthracis), P15917; also: plate controls were buffer without enzyme for full effect and enzyme alone for no effect
PriA SSB inh: inhibitors of Klebsiella pneumoniae PriA binding to SSB C-terminal tail, primary screen, biochemical, AlphaScreen; AlphaScreen SSBct-PriA binding, biotinylated peptide; inhibition, % at 33 µM; AID 1272365, 2023; 0.6% of 430,000 active; in the data active = inhibition mostly above about 37%, no sharp cut-off; inactive = mostly below about 20%;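 also: plate controls were negative control peptide for no effect and reference peptide for full effect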
BoNT-A LC inh2: BoNT/A light chain protease inhibitors, primary screen, biochemical, flow cytometry, MLPCN library. 0.17% of 360,000 active. Botulinum neurotoxin type A light chain protease (Clostridium botulinum A str. ATCC 3502). multiplex microsphere protease substrate cleavage. inhibition, % at 10 µM; also: plate controls were buffer without enzyme for full effect and enzyme alone for no effect
BoNT-F LC inh: BoNT/F light chain protease inhibitors, primary screen, biochemical, flow cytometry, MLPCN library | Botulinum neurotoxin type F light chain protease (Clostridium botulinum) | Multiplex microsphere protease cleavage assay | inhibition, % at 10 µM | 0.22% of 360,000 active | AID 588497, 2011; in the data active = inhibition above about 35%, passing the limit was not always enough; inconclusive = no clear call, values can overlap the other calls; also: plate controls were buffer without enzyme for full effect and enzyme alone for no effect
Autofluor counter: compound fluorescence in toxin protease inhibitor counterscreen. compound autofluorescence counterscreen, microsphere flow cytometry; hits give high values. fluorescence intensity (test concentration not listed). 3.1% of 360,000 active. AID 624483; in the data active = fluorescence intensity above about 16000; inconclusive = no clear call, values can overlap the other calls
Numbers without * were called inactive; ? = inconclusive; . = no result shown. Rule as the data show it, unless noted: active = inhibition above about 30%; inconclusive = no clear call, values can overlap the other calls; inactive = below that.

SMILES	MazF activator	Anthrax LF prot	PriA SSB inh	BoNT-A LC inh2	BoNT-F LC inh	Autofluor counter
CCCCC1(C)OC(=O)C(=Cc2c[nH]c3ccccc23)C(=O)O1 (configuration not stated)	235*	-1	-9	-1	-7	2681
O=C(NC1CCCC1)c1csc(Nc2ccc(OC(F)F)cc2)n1	.	.	5	.	.	.
CCOC(=O)CC(=O)CSCC(=O)Nc1ccc(C)cc1	-2	0	1	2	0	22826*
COc1ccc(/C=C/C(=O)N(CC(C)C)CC(C)C)cc1Br	-5	-3	1	?	3	21487*
CCOC(=O)c1cc(CC)sc1NC(=O)Cc1ccccc1	-1	-4	-82	?	-3	20942*
O=C(Nc1ccc2c(c1)OCO2)c1cc2ncc(Br)cn2n1	-2	0	0	0	-10	2539
O=C(c1ccccc1)c1ccc(C(=O)O)c(C(=O)O)c1	-2	-2	-9	0	1	4930
COc1cccc(S(=O)(=O)Nc2cccc(C(F)(F)F)c2)c1	.	.	-9	.	.	.
CCc1nnc(NC(=O)c2nnn(-c3ccccc3)c2-c2ccco2)s1	.	.	-13	.	.	.
CCOC(=O)c1ccccc1NC(=O)Cn1nc([C@H]2CCCN(S(C)(=O)=O)C2)n(C)c1=O	.	.	-14	.	.	.
Cc1cc(C)nc(NC(=NS(=O)(=O)Cc2ccccc2)Nc2ccccc2Br)n1	.	.	-17	.	.	.
CCOC(=O)N1CCC(N2CCN(S(=O)(=O)c3ccc(Cl)cc3)CC2)CC1	-23	2	-8	?	3	19293*
CC(C)c1nc2ccccc2n1C(C)c1ccccc1 (configuration not stated)	.	.	-15	.	.	.
Cc1ccc2sc(N(CCCN(C)C)C(=O)c3nc4ccccc4s3)nc2c1C	-10	-3	0	0	4	4330
CCOCC(=O)N1CC(S(=O)(=O)c2ccc(Cl)cc2)C1	.	.	-14	.	.	.
Cc1ccc(NC(=O)CSc2ccc(N3CCN(c4ccccc4Cl)CC3)nn2)cc1C	.	.	-8	.	.	.
Cc1ccc(S(=O)(=O)Cn2cnnn2)cc1	-6	0	10	-3	-2	24828*
CSc1ccccc1C(=O)NCCn1ccnc1-c1ncccn1	.	.	97*	.	.	.
Cc1ccc(C(=O)Nc2ccc(S(=O)(=O)NCc3ccco3)cc2)cc1	5	3	-17	2	4	21876*
O=C(c1ccc2nsnc2c1)N1CC(c2nc(-c3ccc[nH]c3=O)no2)C1	.	.	-18	.	.	.
COCCSc1ccccc1C(=O)NCc1ccc(S(N)(=O)=O)cc1	3	0	-14	?	2	23008*
O=C(Cc1cccc2ccccc12)N1CC(c2nc(-c3cnccn3)no2)C1	.	.	1	.	.	.
Cc1ccc(OCCCC(=O)NCc2ccco2)cc1	4	-2	-4	6	8	20751*
O=C(CCn1c(=O)sc2ccccc21)NCCC1=CCCCC1	-11	-2	-8	-1	-4	8020
CCOc1ccc(C(O)=C2C(=O)C(=O)N(CCOCCO)C2c2ccccc2OC)cc1 (configuration not stated)	.	.	-4	.	.	.
SMILES	MazF activator	Anthrax LF prot	PriA SSB inh	BoNT-A LC inh2	BoNT-F LC inh	Autofluor counter
Cc1ccc(SCCC(=O)Nc2ccc3sccc3c2)cc1	.	.	-14	.	.	.
CC1CCN(C2=C(NS(=O)(=O)c3ccccc3)C(=O)c3ccccc3C2=O)CC1	2	.	64*	.	.	.
Cc1nc(N2CCC(C)CC2)c2c(C)c(C(=O)Nc3ccc(C(F)(F)F)cc3)sc2n1	6	-1	-9	1	-3	2020
CNS(=O)(=O)c1ccc(C(=O)Nc2nccs2)o1	.	.	1	.	.	.
Cc1ccc(S(=O)(=O)Nc2c(S(=O)(=O)c3ccc(C)cc3)c3nc4ccccc4nc3n2CCc2ccccc2)cc1	.	.	40	.	.	.
Oc1ccccc1C1=Nc2ncnn2C(c2ccccc2)C1 (configuration not stated)	0	-10	0	-1	-4	16346*
Cc1cc2cccnc2c2ncccc12	.	.	163*	.	.	.
Cn1cccc1C(CNC(=O)c1ccc2ccccc2c1)N1CCCC1 (configuration not stated)	.	.	22*	.	.	.
